Data published in PubChem BioAssay AID1835 (Johns Hopkins Ion Channel Center, 2009).
Screen size: about 2,400 compounds; about 750 (31%) were called active. The list shows a part of the results. Unmarked numbers belong to inactive results.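 The calls were made as follows: active = median signal gain over dofetilide-blocked control wells reaching their mean plus 3 SD, so readout 1 at least 0; inactive = the rest.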

These compounds were tested against Voltage-gated inwardly rectifying potassium channel KCNH2 (Homo sapiens) (UniProt Q12809) (assay: hERG protection against dofetilide inhibition, confirmation, cell-based, thallium flux, duplicate retest, dofetilide IC70 (AID 1835)). Conditions: hERG cell line, FluxOR thallium flux, dofetilide-blocked; at 10 µM; stronger effect = higher value.
Chain of Voltage-gated inwardly rectifying potassium channel KCNH2 (Homo sapiens) (Q12809 whole entry, looked up): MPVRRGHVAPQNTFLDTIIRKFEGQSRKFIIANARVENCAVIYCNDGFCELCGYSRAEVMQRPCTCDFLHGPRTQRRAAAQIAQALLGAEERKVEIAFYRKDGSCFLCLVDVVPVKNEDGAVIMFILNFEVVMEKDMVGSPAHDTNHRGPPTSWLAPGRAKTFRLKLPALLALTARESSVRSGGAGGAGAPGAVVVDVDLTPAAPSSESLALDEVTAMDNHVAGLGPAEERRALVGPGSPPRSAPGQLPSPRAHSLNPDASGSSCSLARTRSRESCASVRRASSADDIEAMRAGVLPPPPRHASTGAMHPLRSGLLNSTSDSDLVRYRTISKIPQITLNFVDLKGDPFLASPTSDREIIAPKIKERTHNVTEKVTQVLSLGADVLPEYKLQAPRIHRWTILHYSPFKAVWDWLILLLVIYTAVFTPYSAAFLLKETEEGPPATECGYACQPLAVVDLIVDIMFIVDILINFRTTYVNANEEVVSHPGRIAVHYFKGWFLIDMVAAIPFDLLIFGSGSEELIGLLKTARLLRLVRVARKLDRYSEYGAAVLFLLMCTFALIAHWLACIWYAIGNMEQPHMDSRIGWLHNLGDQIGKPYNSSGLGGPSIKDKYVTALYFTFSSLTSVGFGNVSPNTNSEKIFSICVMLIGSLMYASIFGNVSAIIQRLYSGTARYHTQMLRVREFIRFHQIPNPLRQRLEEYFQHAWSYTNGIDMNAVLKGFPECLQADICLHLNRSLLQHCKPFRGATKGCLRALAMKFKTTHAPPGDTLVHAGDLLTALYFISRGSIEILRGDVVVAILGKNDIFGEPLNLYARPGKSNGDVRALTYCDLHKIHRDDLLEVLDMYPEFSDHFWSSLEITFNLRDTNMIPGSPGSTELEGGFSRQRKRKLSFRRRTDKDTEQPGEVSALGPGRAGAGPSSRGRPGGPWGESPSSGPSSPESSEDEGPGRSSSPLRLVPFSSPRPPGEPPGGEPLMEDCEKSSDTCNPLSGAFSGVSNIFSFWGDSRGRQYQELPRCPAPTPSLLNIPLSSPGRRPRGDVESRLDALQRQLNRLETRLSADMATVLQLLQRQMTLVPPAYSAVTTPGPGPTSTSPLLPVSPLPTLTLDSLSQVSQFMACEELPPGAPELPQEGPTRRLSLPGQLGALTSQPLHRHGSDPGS
With `CCOC(=O)c1c(NS(=O)(=O)c2ccccc2)n(CCCOC)c2nc3ccccc3nc12` the activity increase over dofetilide control, less the hit threshold was 65% (active).
`O=C1NC(=O)C(=Cc2ccc(-c3ccc(Cl)cc3)o2)C(=O)N1` gave an activity increase over dofetilide control of -1%.
With `CCCCN1C(=O)/C(=C/c2ccc(N3CCCCCC3)cc2)C(=O)NC1=S` the activity increase over dofetilide control was -4%.
Compound `O=C(COc1ccc(Br)cc1)N1CCN(Cc2ccc3c(c2)OCO3)CC1` has an activity increase over dofetilide control, less the hit threshold of -12%.
Work on `COc1ccccc1N1CCN(Cc2ccc(F)cc2)CC1` yielded an activity increase over dofetilide control of -10%.
In the case of `O=C(O)CCC(=O)NCCC1=c2ccccc2=N/C1=C\c1c(O)n(Cc2ccc(F)cc2)c(=S)[nH]c1=O`, the activity increase over dofetilide control is reported as 11% (active).
Compound `O=C(O)c1c[nH]c2ccc(S(=O)(=O)N(CCCl)CCCl)cc12` has an activity increase over dofetilide control, less the hit threshold of -11%.
Compound `NS(=O)(=O)c1ccc(-c2ccc(C=C3C(=O)NC(=O)NC3=O)o2)cc1` has an activity increase over dofetilide control of -2%.
`O=c1[nH]c(=S)[nH]c(O)c1/C=C1/C=c2ccccc2=N1` was tested, and the activity increase over dofetilide control was 14% (active).
Work on `O=c1c2ccccc2[nH]c(=S)n1-c1ccc2c(c1)OCCO2` yielded an activity increase over dofetilide control, less the hit threshold of -26%.
In the case of `CN1C(=O)/C(=C\c2ccc(Br)s2)C(=O)NC1=S`, the activity increase over dofetilide control is reported as 26% (active).
`CC(=NCc1ccco1)c1c(O)n(C)c(=O)n(C)c1=O` showed an activity increase over dofetilide control of -12%.
`C1CCC2S[C@H]3CCCCC3NC2C1` (stereo partly specified) gave an activity increase over dofetilide control, less the hit threshold of -17%.
Work on `CCOC(=O)Cn1cc([N+](=O)[O-])nc1[N+](=O)[O-]` yielded an activity increase over dofetilide control, less the hit threshold of -18%.
With `O=C1NC(=S)N(c2ccc(F)cc2)C(=O)/C1=C/c1ccco1` the activity increase over dofetilide control was 4% (active).
Work on `CN(C)C(=O)O/N=C(\N)COc1ccc(C(C)(C)C)cc1` yielded an activity increase over dofetilide control, less the hit threshold of -17%.
Work on `Cc1ccc(-n2c(O)c(/C=N/Nc3ccccc3)c(=O)[nH]c2=O)cc1C` yielded an activity increase over dofetilide control of -5%.
Compound `COc1ccc2c3c1OC1C(O)C=CC4C(C2)[N+](C)(C)CCC341` (stereo unspecified) has an activity increase over dofetilide control of -2%.
With `O=C1NC(=O)N(c2ccccc2)C(=O)/C1=C/c1ccc(Sc2ccccc2)o1` the activity increase over dofetilide control was -6%.
`CN1CCCCC1c1ccc(-c2cccnc2)nc1` (stereo unspecified) gave an activity increase over dofetilide control, less the hit threshold of -15%.
Work on `CC(=NCc1ccco1)c1c(O)n(-c2ccc(C)cc2)c(=O)[nH]c1=O` yielded an activity increase over dofetilide control of -19%.
`Cc1nc2ccccc2c(=O)n1-c1cc([N+](=O)[O-])cc([N+](=O)[O-])c1` showed an activity increase over dofetilide control of -26%.
For `Cc1ccc(/C=C2\C(=O)NC(=S)N(c3ccc(F)cc3)C2=O)s1`, the activity increase over dofetilide control was 5% (active).
Work on `O=S(=O)(c1ccccc1)N1CCCCC1c1cccnc1` (stereo unspecified) yielded an activity increase over dofetilide control, less the hit threshold of -17%.
`COc1ccc2c(c1)/C(=C/c1cnc[nH]1)C(=O)N2` was tested, and the activity increase over dofetilide control, less the hit threshold was -6%.
`CC/C(=C\C=C\[C@@H]1C=C[C@@H]2CCC[C@H]2[C@@H]1C(=O)c1ccc[nH]1)[C@@H]1O[C@@H]([C@@H](C)C(=O)O)CC[C@@H]1C` was tested, and the activity increase over dofetilide control, less the hit threshold was 128% (active).
With `C=CCN1C(=O)/C(=C/c2ccc(Br)s2)C(=O)NC1=S` the activity increase over dofetilide control was 8% (active).
For `CN1C(=O)/C(=C/c2ccc(Cl)s2)C(=O)NC1=S`, the activity increase over dofetilide control was 12% (active).
`CC1N=C(c2ccccc2Cl)c2cc(Br)ccc2NC1=O` (stereo unspecified) gave an activity increase over dofetilide control of -24%.
Work on `Cc1ccc(S(=O)(=O)NC(Cc2cnc[nH]2)C(=O)O)cc1` (stereo unspecified) yielded an activity increase over dofetilide control, less the hit threshold of -7%.
For `O=c1c2cc(Br)ccc2[nH]c(=S)n1-c1ccccc1`, the activity increase over dofetilide control, less the hit threshold was 2% (active).
With `COc1ccc(-c2nc(CSCC(=O)N3CCC4(CC3)OCCO4)c(C)o2)cc1OC` the activity increase over dofetilide control was -23%.
Compound `O=C1CC(=O)N(c2cccc(C(F)(F)F)c2)C(=O)N1` has an activity increase over dofetilide control, less the hit threshold of -15%.
`CCCCn1c(O)c(C(CC)=Nc2ccc(OCC)cc2)c(=O)[nH]c1=O` was tested, and the activity increase over dofetilide control was -23%.
For `CN1CCN(CC#CCOc2ccc(Cl)cc2)CC1`, the activity increase over dofetilide control, less the hit threshold was -9%.
In the case of `O=c1[nH]c(=S)[nH]c(O)c1N=Nc1ccc(S(=O)(=O)N2CCc3ccccc32)cc1`, the activity increase over dofetilide control is reported as 25% (active).
With `N#CC1=C(N)Oc2c(c(=O)oc3ccccc23)C1c1cccnc1` (stereo unspecified) the activity increase over dofetilide control, less the hit threshold was 8% (active).
For `COc1ccc(OC)c(N2C(=O)/C(=C/c3ccco3)C(=O)NC2=S)c1`, the activity increase over dofetilide control was 0%.
`CC(C)(C)c1ccc(OC(=O)N2CCCCC2)cc1` gave an activity increase over dofetilide control, less the hit threshold of -16%.
`Oc1ccc(CC2(N3CCCC3)CCCCC2)cc1` gave an activity increase over dofetilide control, less the hit threshold of -14%.
`O=C1NC(=O)C(=Cc2ccc(-c3cc(Cl)ccc3[N+](=O)[O-])o2)C(=O)N1` was tested, and the activity increase over dofetilide control was -20%.
In the case of `COc1cccc(OC)c1C(=O)Nc1nc(N)n(-c2ccccc2)n1`, the activity increase over dofetilide control, less the hit threshold is reported as -22%.
`CCn1nc(/C=C/c2ccccc2)nc2c(=O)n(C)c(=O)nc1-2` was tested, and the activity increase over dofetilide control, less the hit threshold was -22%.
With `CCCc1[nH]nc2c1C1(C(=O)N(Cc3ccccc3)c3ccccc31)C(C(=O)OC)=C(N)O2` (stereo unspecified) the activity increase over dofetilide control, less the hit threshold was -35%.
`CN1C(=O)C(Cc2ccc3c(c2)OCO3)C(=O)N(C)C1=O` was tested, and the activity increase over dofetilide control was -15%.
For `Cc1ccccc1N1C(=O)/C(=C/c2ccco2)C(=O)NC1=S`, the activity increase over dofetilide control was 14% (active).
`NCCc1ccc(S(N)(=O)=O)cc1` was tested, and the activity increase over dofetilide control, less the hit threshold was -18%.
Compound `NC(=O)Cn1cc(C(=O)c2ccccc2F)c2ccccc21` has an activity increase over dofetilide control of -9%.
`O=C1NC(=O)N(CCNc2ncc(C(F)(F)F)cc2Cl)C(=O)C1Cc1ccc(Cl)cc1` (stereo unspecified) was tested, and the activity increase over dofetilide control was -11%.
In the case of `O=C1NC(=O)N(Cc2ccccc2Cl)C(=O)/C1=C/N1CCOCC1`, the activity increase over dofetilide control is reported as -7%.
In the case of `O=c1[nH]c(O)c(/C=C2/C=CC(c3cc(Cl)ccc3Cl)=N2)c(=O)[nH]1`, the activity increase over dofetilide control is reported as 30% (active).
For `C=CCn1c(O)c(/C=C2/C=c3ccccc3=N2)c(=O)[nH]c1=S`, the activity increase over dofetilide control was 96% (active).
`Oc1cccc2cccnc12` was tested, and the activity increase over dofetilide control, less the hit threshold was -5%.
For `O=C(Cn1ncc2c3ccccc3n(Cc3ccccc3F)c2c1=O)N1CCC2(CC1)OCCO2`, the activity increase over dofetilide control was 2% (active).
For `COc1ccc(CN2CCCC(C(=O)c3sccc3C)C2)cc1O` (stereo unspecified), the activity increase over dofetilide control, less the hit threshold was -21%.
In the case of `N#CCCn1cc(C(=O)Nc2ccccc2Cl)c(-c2ccc(F)cc2)n1`, the activity increase over dofetilide control, less the hit threshold is reported as -14%.
